Several values for one entry are separate records, joined by “and”; a condition that tells them apart may be missing. Equal entries are not always repeated. Inconclusive results are not listed. Where a call stands in place of a potency, no number is given. Some compounds were tested as several samples or in several runs, with calls that do not always agree. Activity calls are given as the source filed them. Calls come from the whole dose curve. Numbered stars: 1 amine (or outer) side, 2 acyl side, 3 side chain; on linkers, the order of the positions; unused ones are H or OH. Bridge positions count the residues as written; N and C are the ends. Square brackets hold non-standard residues; d marks the D form. Peptide text beside a SMILES is read from it. I, II: the chains in the order shown. Actinocin(9to1) = Cc1c2oc3c(C)ccc(C(=O)[*:1])c3nc-2c(C(=O)[*:2])c(N)c1=O; NMeV = CN[C@H](C(=O)O)C(C)C; Sar = CNCC(=O)O
Assay: Cytotoxicity counterscreen for inhibitors of SARS-CoV-2 cell entry (AID 1645845); note: nearly all actives have a fitted effect of over 50% in size
Conditions: cell viability (SARS-CoV-2 entry assay cells); series mostly up to 57.1 µM
How it was run: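 Expi293F/hACE2 cells seeded overnight; cpd pin-transferred in DMSO, 1 h preincubation, + media, 48 h 37 C 5% CO2; ATPLite 1step luminescence; normalized to cells and no cells.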
Potency is the fitted concentration of half-maximal effect.

Structure (SMILES)	Potency
Cc1c2oc3c(C)ccc(C(=O)N[C@@H]4C(=O)N[C@H](C(C)C)C(=O)N5CCC[C@H]5C(=O)N(C)CC(=O)N(C)[C@@H](C(C)C)C(=O)O[C@@H]4C)c3nc-2c(C(=O)N[C@@H]2C(=O)N[C@H](C(C)C)C(=O)N3CCC[C@H]3C(=O)N(C)CC(=O)N(C)[C@@H](C(C)C)C(=O)O[C@@H]2C)c(N)c1=O (I: T[dV]P[Sar][NMeV] / II: T[dV]P[Sar][NMeV]; ester I:1-I:C, II:1-II:C; linker I:N-II:N via Actinocin(9to1))	inactive
COC[C@H]1OC(=O)c2coc3c2[C@@]1(C)C1=C(C3=O)C2CCC(=O)[C@@]2(C)C[C@H]1OC(C)=O (some centres undefined)	inactive
CC(CN(C)C)CN1c2ccccc2CCc2ccccc21 (centres undefined)	inactive
COC(=O)[C@@H]1CC2=CC(=O)CC[C@]2(C)[C@@]23O[C@@H]2C[C@@]2(C)[C@@H](CC[C@@]24CCC(=O)O4)[C@H]13	inactive
CC(C)(C)C(=O)OCOP(=O)(COCCn1cnc2c(N)ncnc21)OCOC(=O)C(C)(C)C	inactive
CN(C)C(=O)C(CCN1CCC(O)(c2ccc(Cl)cc2)CC1)(c1ccccc1)c1ccccc1	inactive
CN(C)CCN(C)CCc1ccc(Cl)c(Cl)c1	inactive
C=C(CC)C(=O)c1ccc(OCC(=O)O)c(Cl)c1Cl	inactive
CC[C@]1(O)C[C@H]2CN(CCc3c([nH]c4ccccc34)[C@@](C(=O)OC)(c3cc4c(cc3OC)N(C=O)[C@H]3[C@@](O)(C(=O)OC)[C@H](OC(C)=O)[C@]5(CC)C=CCN6CC[C@]43[C@@H]65)C2)C1	inactive
Cc1nc(Nc2ncc(C(=O)Nc3c(C)cccc3Cl)s2)cc(N2CCN(CCO)CC2)n1	inactive
COC(c1ccccc1)(c1ccccc1)[C@H](Oc1nc(C)cc(C)n1)C(=O)O	inactive
Cc1cn([C@H]2C[C@H](N=[N+]=[N-])[C@@H](CO)O2)c(=O)[nH]c1=O	inactive
CCC1=C[C@@H]2CN(C1)Cc1c([nH]c3ccccc13)[C@@](C(=O)OC)(c1cc3c(cc1OC)N(C)[C@H]1[C@@](O)(C(=O)OC)[C@H](OC(C)=O)[C@]4(CC)C=CCN5CC[C@]31[C@@H]54)C2	inactive
CN1CCC(=C2c3ccccc3C=Cc3ccccc32)CC1	inactive
CN(C)c1nc(N(C)C)nc(N(C)C)n1	inactive
CC(=O)[C@]1(O)Cc2c(O)c3c(c(O)c2[C@@H](O[C@H]2C[C@H](N)[C@H](O)[C@H](C)O2)C1)C(=O)c1ccccc1C3=O	inactive
COc1c(C)c2c(c(O)c1C/C=C(\C)CCC(=O)OCCN1CCOCC1)C(=O)OC2	inactive
CC[C@]1(O)C[C@@H]2CN(CCc3c([nH]c4ccccc34)[C@@](C(=O)OC)(c3cc4c(cc3OC)N(C)[C@H]3[C@@](O)(C(=O)OC)[C@H](OC(C)=O)[C@]5(CC)C=CCN6CC[C@]43[C@@H]65)C2)C1	inactive
COC(=O)Nc1nc2ccc(C(=O)c3ccccc3)cc2[nH]1	inactive
CNCCC(Oc1ccc(C(F)(F)F)cc1)c1ccccc1 (centres undefined)	inactive
Cc1oncc1C(=O)Nc1ccc(C(F)(F)F)cc1	8.91 µM (active)
CCc1c2c(nc3ccc(OC(=O)N4CCC(N5CCCCC5)CC4)cc13)-c1cc3c(c(=O)n1C2)COC(=O)[C@]3(O)CC	inactive
CN(C)CCCN1c2ccccc2Sc2ccc(Cl)cc21	inactive
COc1c(C)c2c(c(O)c1C/C=C(\C)CCC(=O)O)C(=O)OC2	inactive
CCCc1cc(=O)[nH]c(=S)[nH]1	inactive
O=C(O)P(=O)(O)O	inactive
CC(=O)Oc1ccccc1C(=O)Nc1ncc([N+](=O)[O-])s1	inactive
CC/C(=C(\c1ccccc1)c1ccc(OCCN(C)C)cc1)c1ccccc1	inactive
COCCCOc1cc(C[C@@H](C[C@H](N)[C@@H](O)C[C@H](C(=O)NCC(C)(C)C(N)=O)C(C)C)C(C)C)ccc1OC	inactive
Nc1ccn([C@@H]2O[C@H](CO)[C@@H](O)C2(F)F)c(=O)n1	inactive

Assay: Primary qHTS to identify inhibitors of SARS-CoV-2 cell entry (AID 1645846); note: nearly all actives have a fitted effect of over 45% in size
Conditions: SARS-CoV-2 pseudovirus cell entry assay, luminescence; activity change, negative = inhibition: at 57.1 µM (top of the series) unless noted; series mostly up to 57.1 µM
How it was run: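 HEK293 cells stably expressing human ACE2, pre-treated 1 h with compound, then infected with MLV particles pseudotyped with Wuhan-Hu-1 spike (C-terminal 19-aa truncation). Luciferase luminescence after 48 h at 37 °C, normalised to spike PP and bald PP.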

Structure (SMILES)	activity change, negative = inhibition	Potency
Cc1c2oc3c(C)ccc(C(=O)N[C@@H]4C(=O)N[C@H](C(C)C)C(=O)N5CCC[C@H]5C(=O)N(C)CC(=O)N(C)[C@@H](C(C)C)C(=O)O[C@@H]4C)c3nc-2c(C(=O)N[C@@H]2C(=O)N[C@H](C(C)C)C(=O)N3CCC[C@H]3C(=O)N(C)CC(=O)N(C)[C@@H](C(C)C)C(=O)O[C@@H]2C)c(N)c1=O (I: T[dV]P[Sar][NMeV] / II: T[dV]P[Sar][NMeV]; ester I:1-I:C, II:1-II:C; linker I:N-II:N via Actinocin(9to1))	-94.7%	
COC(=O)CCc1ccc(OCC(O)CNC(C)C)cc1 (centres undefined)	-35%	
COC[C@H]1OC(=O)c2coc3c2[C@@]1(C)C1=C(C3=O)C2CCC(=O)[C@@]2(C)C[C@H]1OC(C)=O (some centres undefined)	3.38%	
COC(=O)[C@@H]1CC2=CC(=O)CC[C@]2(C)[C@@]23O[C@@H]2C[C@@]2(C)[C@@H](CC[C@@]24CCC(=O)O4)[C@H]13	-17.3%	inactive
CC(C)(C)C(=O)OCOP(=O)(COCCn1cnc2c(N)ncnc21)OCOC(=O)C(C)(C)C	-90.1%	
C=C(CC)C(=O)c1ccc(OCC(=O)O)c(Cl)c1Cl		17.8 µM (active)
Cc1c(OCC(F)(F)F)ccnc1CS(=O)c1nc2ccccc2[nH]1 (centres undefined)		inactive
CC[C@]1(O)C[C@H]2CN(CCc3c([nH]c4ccccc34)[C@@](C(=O)OC)(c3cc4c(cc3OC)N(C=O)[C@H]3[C@@](O)(C(=O)OC)[C@H](OC(C)=O)[C@]5(CC)C=CCN6CC[C@]43[C@@H]65)C2)C1	-77.7% and -70.4%	
CCCN1C[C@H](CSC)C[C@@H]2c3cccc4[nH]cc(c34)C[C@H]21	-12.6%	
COc1cc(Nc2c(C#N)cnc3cc(OCCCN4CCN(C)CC4)c(OC)cc23)c(Cl)cc1Cl		3.16 µM (active)
COC(c1ccccc1)(c1ccccc1)[C@H](Oc1nc(C)cc(C)n1)C(=O)O	-34.8%	inactive
Cc1cn([C@H]2C[C@H](N=[N+]=[N-])[C@@H](CO)O2)c(=O)[nH]c1=O		1 µM (active)
CCC1=C[C@@H]2CN(C1)Cc1c([nH]c3ccccc13)[C@@](C(=O)OC)(c1cc3c(cc1OC)N(C)[C@H]1[C@@](O)(C(=O)OC)[C@H](OC(C)=O)[C@]4(CC)C=CCN5CC[C@]31[C@@H]54)C2	-90.3%	2.82 µM (active)
Cc1cc2c(s1)Nc1ccccc1N=C2N1CCN(C)CC1	-19.8%	
CN1CCC(=C2c3ccccc3C=Cc3ccccc32)CC1	-24.8%	
O=C1OCCN1/N=C/c1ccc([N+](=O)[O-])o1		inactive

Structure (SMILES)	activity change, negative = inhibition	Potency
CN(C)c1nc(N(C)C)nc(N(C)C)n1	-16.8%	inactive
CC(=O)[C@]1(O)Cc2c(O)c3c(c(O)c2[C@@H](O[C@H]2C[C@H](N)[C@H](O)[C@H](C)O2)C1)C(=O)c1ccccc1C3=O	-91.2% and -93.3%	
COc1cc2c(c(OC)c1OC)-c1ccc(OC)c(=O)cc1[C@@H](NC(C)=O)CC2	-76.4%	
COc1c(C)c2c(c(O)c1C/C=C(\C)CCC(=O)OCCN1CCOCC1)C(=O)OC2	-45.8%	
CC[C@]1(O)C[C@@H]2CN(CCc3c([nH]c4ccccc34)[C@@](C(=O)OC)(c3cc4c(cc3OC)N(C)[C@H]3[C@@](O)(C(=O)OC)[C@H](OC(C)=O)[C@]5(CC)C=CCN6CC[C@]43[C@@H]65)C2)C1	-82.9%	
COc1cc2c(cc1OC)[C@@H]1CC(=O)[C@@H](CC(C)C)CN1CC2		inactive
COC(=O)Nc1nc2ccc(C(=O)c3ccccc3)cc2[nH]1	-67.2% and -34.4%	
Cc1oncc1C(=O)Nc1ccc(C(F)(F)F)cc1	-15.8%	inactive
COc1c(C)c2c(c(O)c1C/C=C(\C)CCC(=O)O)C(=O)OC2		1 µM (active)
CCCc1cc(=O)[nH]c(=S)[nH]1	-37.3%	inactive
O=C(O)P(=O)(O)O		inactive
CC(=O)Oc1ccccc1C(=O)Nc1ncc([N+](=O)[O-])s1		5.62 µM (active) and inactive
COCCCOc1cc(C[C@@H](C[C@H](N)[C@@H](O)C[C@H](C(=O)NCC(C)(C)C(N)=O)C(C)C)C(C)C)ccc1OC	-3.02%	inactive
CN/C(=C\[N+](=O)[O-])NCCSCc1ccc(CN(C)C)o1		inactive
Nc1ccn([C@@H]2O[C@H](CO)[C@@H](O)C2(F)F)c(=O)n1	-96.3%	3.16 µM (active)

From PubChem BioAssay (NCATS)
